Data on 110 sequences can be found in the supplement of paper PMC3334620.

In all, about 33,000 sequences were measured (“E-score (-0.5 to 0.5)”: median about -0.041, highest 2% from about 0.37 on). Shown is part of a subset that was picked to be rich in the highest values.

The experiment deals with T1, Ecm22 (UniProt Q05958).
T1 sequence: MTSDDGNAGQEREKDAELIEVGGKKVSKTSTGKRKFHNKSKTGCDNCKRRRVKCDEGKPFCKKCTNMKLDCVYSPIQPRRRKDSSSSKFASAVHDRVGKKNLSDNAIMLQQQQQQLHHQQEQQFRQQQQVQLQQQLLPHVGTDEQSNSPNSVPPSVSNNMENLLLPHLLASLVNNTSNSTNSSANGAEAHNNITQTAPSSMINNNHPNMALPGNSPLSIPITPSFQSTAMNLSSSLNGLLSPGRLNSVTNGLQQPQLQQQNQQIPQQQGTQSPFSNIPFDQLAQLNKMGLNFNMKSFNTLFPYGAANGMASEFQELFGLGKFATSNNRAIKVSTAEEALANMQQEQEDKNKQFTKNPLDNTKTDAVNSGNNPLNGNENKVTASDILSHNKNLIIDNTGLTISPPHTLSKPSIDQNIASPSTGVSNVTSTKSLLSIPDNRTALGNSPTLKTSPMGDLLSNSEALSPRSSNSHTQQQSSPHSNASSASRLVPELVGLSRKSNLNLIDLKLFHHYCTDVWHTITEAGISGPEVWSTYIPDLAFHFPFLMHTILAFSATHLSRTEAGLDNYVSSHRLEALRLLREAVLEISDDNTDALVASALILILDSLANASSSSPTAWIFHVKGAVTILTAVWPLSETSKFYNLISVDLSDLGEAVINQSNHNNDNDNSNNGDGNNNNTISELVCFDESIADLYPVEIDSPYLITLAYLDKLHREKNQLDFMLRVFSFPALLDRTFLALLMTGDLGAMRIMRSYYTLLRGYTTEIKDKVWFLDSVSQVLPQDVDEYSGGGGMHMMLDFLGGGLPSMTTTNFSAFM
Kind of experiment: PBM E-score (8-mer binding enrichment) (E-score (-0.5 to 0.5)); higher = stronger / more preferred TF binding. Conditions: protein concentration: 200 nM; construct: GST-full length. The method, boiled down: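 PURExpress in vitro transcription/translation supplied GST-tagged yeast transcription factors, either full-length or DNA-binding domain. Applied at about 100-200 nM to universal all-10-mer Agilent arrays double-stranded by primer extension, the bound protein was detected with fluorescent anti-GST. E-scores, modified Wilcoxon-Mann-Whitney statistics, were given by the Universal PBM Analysis Suite to ungapped eight-base words pooled with their reverse complements after masliner normalisation.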
In the case of CGCCACTC, the “PBM E-score” value is -0.016.

For GGTAAACA, the “PBM E-score” value was found to be 0.129. As for ATGAACGG, the “PBM E-score” value stood at 0.262. Consider AATACTAG, for which the “PBM E-score” value is 0.0461.

In the case of AGTCCCAG, the “PBM E-score” value was -0.0584. For AGTATAAG the value was 0.109. In the case of CGCGTAGA, the “PBM E-score” value was 0.107. In the case of AGATCCGG, the “PBM E-score” value was found to be -0.0497. GCGAGCTA: the “PBM E-score” value is 0.248.

As to CTGGATGC, the “PBM E-score” value is -0.159. For the sequence CGCATGCG, the “PBM E-score” value amounted to 0.0792. On to CGAACGTC, for which the “PBM E-score” value is 0.0995. For GACGAGCC the value was 0.0624. In the case of CGGTATAA, the “PBM E-score” value was 0.161. Regarding CCCGAAGA, the “PBM E-score” value came to 0.0524. With CTTTATAC, the “PBM E-score” value is 0.23. Turning to CAGCCTCA, the “PBM E-score” value was -0.00094.

As for CCCGTTTC, the “PBM E-score” value was 0.216. Under ACTTACGC stands -0.137; under ACGGATAA, 0.159; under AACGAAAA, 0.364.

With CCGAGGCG, the “PBM E-score” value came to 0.0444. Take TAAGGATA: the “PBM E-score” value stood at 0.00857. For AGGTCGGC the value was -0.138; for TCACTCGA, 0.163; for GCGAACCA, 0.146. In the case of CGTTTGGA, the “PBM E-score” value was found to be 0.366. Regarding CATATACG, the “PBM E-score” value was found to be 0.445. With GCTACGAC, the “PBM E-score” value is 0.426. GGGAACAA: the “PBM E-score” value is 0.143. In the case of ACGTTAAA, the “PBM E-score” value stood at 0.213. Consider AGTACCAG, for which the “PBM E-score” value was found to be -0.14.

With CCGAACCG, the “PBM E-score” value was 0.12.

For GCATACGA, the “PBM E-score” value turned out to be 0.446.

In the case of ACACGGGC, the “PBM E-score” value was -0.0743.

In the case of CGTACAGC, the “PBM E-score” value amounted to 0.427. AACGGCGT: the “PBM E-score” value was 0.242. TACGTAGA: the “PBM E-score” value was 0.133. Consider CACCAATA, for which the “PBM E-score” value is -0.0897. Regarding GCGAGTAA, the “PBM E-score” value was 0.114. As for CTGTCCCA, the “PBM E-score” value is -0.11.

In the case of GTCAGGGA, the “PBM E-score” value came out at -0.19. As for CCCGTATC, the “PBM E-score” value came to 0.327.

With GTGTTTCA, the “PBM E-score” value is -0.0721. For TCCGACCA the value was 0.16; for GATACGCC, 0.162. Under CTACAGTC stands -0.0606. Consider CCTTCGTA, for which the “PBM E-score” value amounted to 0.453.

On to GCGGTTAA, for which the “PBM E-score” value worked out at -0.0219.

Turning to TTCGTAAA, the “PBM E-score” value turned out to be 0.456. With TCTCGTCA, the “PBM E-score” value is 0.0737.

As to ATGTTACA, the “PBM E-score” value is -0.0708. As for AGCGAGCT, the “PBM E-score” value is 0.309. Turning to CAACGAGA, the “PBM E-score” value turned out to be 0.378. For AGCAATAG, the “PBM E-score” value was -0.0955. In the case of ATTCGCGG, the “PBM E-score” value was found to be -0.00497. For ATAGTACC the value was 0.00552; for CACGATGG, 0.0647. Under CTTGTGTC stands -0.0755; under ACCAATGA, -0.061.

Regarding ACGAGCAT, the “PBM E-score” value was determined as 0.365. In the case of CCACGACA, the “PBM E-score” value was determined as -0.0411. Take ATGCAAAG: the “PBM E-score” value is 0.0339. Turning to GATCGTTA, the “PBM E-score” value was 0.211. Consider CTTTCGCA, for which the “PBM E-score” value is 0.00706.

With CTACGGTA, the “PBM E-score” value turned out to be 0.0823. As to CGAGCAAC, the “PBM E-score” value is 0.168.

For CAACGAAA, the “PBM E-score” value was determined as 0.278. With AAGCGGCT, the “PBM E-score” value is -0.0695. With ATATACGA, the “PBM E-score” value stood at 0.49. For CAAGCAAC the value was 0.00354; for CGGGTACC, -0.134; for AATAAACT, -0.0489. On to AGCGCTAT, for which the “PBM E-score” value stood at -0.048. As to TTACGCAA, the “PBM E-score” value amounted to 0.115. Consider CGAACGCG, for which the “PBM E-score” value worked out at 0.198. GGACTGGA: the “PBM E-score” value was found to be -0.323. For CCGAAACG the value was 0.288. As to TCGTTTCA, the “PBM E-score” value stood at 0.396. For ATCGAGAT the value was 0.0251. Under ACGAGGGC stands 0.374; under GACCCTCC, 0.00379; under AGTATACT, 0.102. As to ATAGTATC, the “PBM E-score” value worked out at 0.127.

As to ACGAGTAC, the “PBM E-score” value was 0.421. For TAGTACAA the value was 0.0161; for CATAAACA, -0.0236; for CCGTACAC, 0.33. On to CCTCGTAG, for which the “PBM E-score” value came to 0.41. As for AGATTCCT, the “PBM E-score” value is -0.227. AACGAGGA: the “PBM E-score” value is 0.449. Under ACGACGAT stands 0.325; under CGATACGA, 0.454; under CCGCTTAA, 0.291.

On to ACTCGTTA, for which the “PBM E-score” value came to 0.348. For the sequence ACAATCCT, the “PBM E-score” value is -0.0917. Take AACCCGGC: the “PBM E-score” value is 0.11.

AACGAATC: the “PBM E-score” value stood at 0.387. Regarding AAGCGAAT, the “PBM E-score” value was 0.277.

In the case of ATGAGAAT, the “PBM E-score” value stood at -0.0978.

In the case of CTCTACGA, the “PBM E-score” value came to 0.37.

For GAAAAGAA, the “PBM E-score” value is 0.0308. In the case of ATACGGGC, the “PBM E-score” value came to 0.413. For the sequence GACGAACA, the “PBM E-score” value turned out to be 0.0113. For CTCGCTCC, the “PBM E-score” value was determined as 0.405. With AACGAATG, the “PBM E-score” value was 0.429. With AGTTTGGC, the “PBM E-score” value was determined as -0.00953. Regarding AGAGGGAT, the “PBM E-score” value was -0.0615. As to AGTTTAAA, the “PBM E-score” value was found to be 0.0639. For the sequence CATACGCA, the “PBM E-score” value came out at 0.216.
